SUMO Mot1 rescue: blocks SUMOylation pathway, rescuing yeast Mot1-301 growth; growth rescue, % at 18.8 µM; S. cerevisiae Mot1-301 growth rescue, ATP luminescence, 38.5C; percent above DMSO median, 100 means doubled; 320,000 tested, 1% active;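 active = every valid replicate shows activation above 250% relative to neutral control wells; inactive = the rest, any valid replicate at or below 250%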;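 note: OY570 slx delta 5 strain wells were the positive control but not used for scaling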
NALP3 yeast inh: inhibitors of NALP3 inflammasome in yeast; Yeast reconstituted NLRP3/ASC/caspase-1, beta-gal luminescence, 24 h; inhibition, % at 10 µM; 330,000 tested, 0.39% active; AID 2825;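 active = inhibition of 50% or more; inactive = inhibition below 50%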;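 note: plate controls were induced DMSO wells for no effect and uninduced yeast grown without galactose for full effect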
NALP1 inh: blocks the NALP1 inflammasome reconstituted in yeast; S. cerevisiae NALP1/ASC/caspase-1 growth, X-gal OD620, 72 h; inhibition, % at 10 µM; 280,000 tested, 0.61% active; AID 2071; in the data active = inhibition mostly above about 24%, no sharp cut-off; inactive = mostly below about 32%
PolyA inh: yeast polyadenylation inhibition; 300,000 tested, 0.02% active; activity score, % at 12 µM; AID 1875; S. cerevisiae SKY197-pL101 polyadenylation reporter, beta-gal luminescence; efflux-impaired pdr1/pdr3 knockout yeast; score 100 = 6 SD above DMSO;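 active = lowest replicate activity score at least 50, where 100 means six control SD above control mean; inconclusive = lowest score under 50 but half or more replicates reach 50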;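 note: yeast exposed to compound for 9 h at 30 °C; higher score means more reporter readthrough which indicates perturbed polyadenylation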
Mot1 SUMO dose: inhibits SUMO pathway, affecting Mot1-301 yeast growth | shares compounds with SUMO Mot1 rescue | S. cerevisiae Mot1-301 galactose growth, ATP luminescence, 24 h; -100 = growth of slx-deleted rescue strain | growth activity, percent, % at 42 µM | 2,300 tested, under 10 active | AID 493004;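 active = Signal drops as the depositor expects, and the fitted half-maximal dose is no more than ten times the top valid tested dose; inconclusive = Poor fit, or a flat curve whose signal drops by 30% to 70%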;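 note: more negative values mean stronger growth rescue toward the control strain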
* = called active by the depositor; i = inactive; ? = inconclusive; . = no result given; + = active, no number; [ ] = dose if it differs, or a comment. A selection: hits, their analogues and other compounds. The true share with any hit is near 1.8%.

SMILES	SUMO Mot1 rescue	NALP3 yeast inh	NALP1 inh	PolyA inh	Mot1 SUMO dose
O=C(NCCCN1CCOCC1)C1CCC(=O)N1CCc1ccccc1 (stereo unspecified)	408*	2	0	11	-1
COc1cc(NC(=O)CCN2CCN(Cc3ccccc3)CC2)cc(OC)c1	696*	22	.	0	0
O=C(NNc1ccccc1)C(=O)NNS(=O)(=O)c1ccc(CCCl)cc1	-26	15	4	0	.
CC1(C)CC(=O)C(C=Nc2ccc(O)c(N=CC3=C(O)CC(C)(C)CC3=O)c2)=C(O)C1	480*	19	-3	.	0
CC1CCCCN1S(=O)(=O)c1ccccc1[N+](=O)[O-] (stereo unspecified)	4	6	38	-20	.
CCCCc1n[nH]c(=S)n1Cc1ccc(C)cc1	+	21	-19	-18	1
O=c1[nH]cc(O)c(=O)[nH]1	14	13	9	-17	.
Clc1ccc2c(N/N=C/c3ccc(Br)cc3)ccnc2c1	264	.	54*	-5	.
FC(F)(F)c1cc(-c2ccco2)nc(NCc2ccccc2)n1	5	12	7	-14	.
COC(=O)c1ccc(S(=O)(=O)NNC(=O)c2ccc(S(=O)(=O)N3CCCCC3)cc2)cc1	-19	8	25	-9	.
CC(=O)Nc1ccc(Nc2cc(C)c3ccccc3n2)cc1	1	19	11	27	.
CC(C)N1CCNCC1	-10	5	4	-18	.
O=C(O)CC/C(=N/Nc1ccc([N+](=O)[O-])cc1)C(=O)O	208	11	34	10	.
CCOc1ccc(S(=O)(=O)Nc2ccc(C(=O)NN)cc2)cc1	48	-23	.	2	.
CC(=O)NCCOc1cccc2ccccc12	8	-4	20	10	.
Cc1ccc(Cn2c(NCCc3ccccc3)nc3c2c(=O)n(C)c(=O)n3C)cc1	970*	17	3	-26	1
Cc1ccc(S(=O)(=O)Cc2ccc(C(=O)N3CCN(c4ccccn4)CC3)o2)cc1	537*	12	-19	12	0
COc1ccc(C2=C(N)c3ccccc3C2=O)cc1	457*	30	4	23	-2
CCN1CCN(CC(=O)N2N=CCC2c2ccccc2)CC1 (stereo unspecified)	805*	33	-9	15	0
CCCN1C(=O)c2[nH]nc(-c3cc(Cl)c(C)cc3O)c2C1c1ccc(O)c(OC)c1 (stereo unspecified)	571*	-10	-47	10	0
O=C(OCc1nnc(-c2ccccc2)o1)c1ccc([N+](=O)[O-])o1	743*	3	.	-7	-1
CCOC(=O)c1c(C)[nH]c(O)c1C=Nc1ccccc1	883*	5	5	-13	0
CC(=O)c1ccc(N2CCC(C(=O)O)CC2)cc1	i	15	0	10	.
CCOc1ccc(-c2nc3n(c(=O)c2C#N)CCS3)cc1	439*	-8	8	9	0
CN(C)c1ccc(C(CNS(=O)(=O)c2ccc([N+](=O)[O-])cc2)N2CCOCC2)cc1 (stereo unspecified)	575*	15	.	12	0
SMILES	SUMO Mot1 rescue	NALP3 yeast inh	NALP1 inh	PolyA inh	Mot1 SUMO dose
COc1ccc(S(=O)(=O)Cc2ccc(C(=O)NCc3cccs3)o2)cc1	462*	11	10	11	0
CCCCCn1c(CN2CCN(C(=O)c3ccco3)CC2)nc2c1c(=O)n(C)c(=O)n2C	-10	-7	-16	7	.
O=C(O)C1CSC(c2ccccc2)N1C(=O)c1ccco1 (stereo unspecified)	-6	14	10	6	.
O=S(=O)(NCC(c1ccc2c(c1)OCO2)N1CCOCC1)c1ccc(Br)cc1 (stereo unspecified)	280	20	.	-14	.
CCCOc1ccc(C(=O)Nc2cc(-c3nn4c(C)nnc4s3)ccc2C)cc1	224	10	-3	-1	.
Cc1ccc(NS(=O)(=O)c2ccc(NC(=O)C3CCCO3)cc2)cc1 (stereo unspecified)	469*	5	8	4	0
Cc1cc(C(=O)COc2cccc3cccnc23)c(C)n1C	598*	-6	-36	-8	0
CSc1ncccc1C(=O)NC1CCCc2c1cnn2-c1ccc(C)c(C)c1 (stereo unspecified)	458*	13	16	5	1
C=Cn1cc[n+](CC(=O)c2ccc(Cl)cc2)c1	-1	28	11	10	.
CCS(=O)(=O)Nc1ccc(NC(C)=O)cc1	9	10	36*	1	.
O=C(Nc1ccccc1C(=O)O)c1ccc(NC(=O)C2CCCO2)cc1 (stereo unspecified)	12	3	3	19	.
COc1cc(NC(=O)CN2CCN(CC(=O)Nc3ccccc3OC)CC2)cc(OC)c1	518*	10	7	12	1
O=C(/C=C/c1ccc(Cl)cc1)NCc1ccncc1	566*	6	22	16	1
COc1cccc(-c2sc3ccccc3c2-c2ccc(OCCN3CCCCC3)cc2)c1	162	41	.	.	.
O=C(C1CCN(S(=O)(=O)c2cccc3nsnc23)CC1)N1CCc2ccccc21	6	-5	-4	-1	.
O=c1c2ccccc2nc(SCc2nnc(-c3ccccc3)o2)n1-c1ccc(F)cc1F	466*	20	22	-25	0
CCCN1C(=O)c2ccc(C(=O)Nc3nccs3)cc2C1=O	544*	30	-2	16	1
O=S(=O)(Cc1ccccc1)NCc1ccccn1	611*	5	5	-17	0
CC1CCCN(C(=O)Cc2ccc(F)cc2)C1 (stereo unspecified)	408*	-23	12	-19	0
Nc1ccc(Oc2ccccc2-c2ccccc2)cc1	446*	7	.	-1	1
CC(C)c1ccc(/C=C2\C(=N)N3N=C(CC(=O)N4CCCCC4)SC3=NC2=O)cc1	1	16	2	12	.
CCN(CC)S(=O)(=O)c1ccc(NC(=O)C(C)N(c2ccccc2)S(C)(=O)=O)cc1 (stereo unspecified)	+	15	8	-10	0
CCOc1cc(C(=S)N2CCOCC2)ccc1OC(=O)c1ccc(C)cc1	414*	11	12	6	-1
O=C(CCC1CCCCC1=O)c1ccccc1 (stereo unspecified)	-10	14	8	-3	.
CCOC(=O)c1c(-c2ccc(C)cc2)cn2ccccc12	-2	10	1	-18	.
CCN1CCCC(NC(=O)c2scc3c2CCCC3)C1 (stereo unspecified)	659*	17	-5	-5	0
CCC1S/C(=C(\C#N)C(=O)NCc2ccco2)N(c2ccc(F)cc2)C1=O (stereo unspecified)	-4	5	19	-26	.
CCC1(CC)C(=O)C2=C3C1[C@H](C(=O)OC)CC(C(=O)OC)C[C@H]3n1c(=O)n(C)c(=O)n1[C@H]2C (stereo partly specified)	-4	19	.	-9	.
